Laboratory results as given in PubChem BioAssay (EPA / NIEHS).
“And” between values parts separate entries of the source, which are not always exact repeats. Identical values can stand only once. A structure can be active in one record and inactive in another. The source made the active and inactive calls. The calls were made as follows: active = hit-call score of the fitted dose curve at least 0.9, where 1 is the maximum; inactive = score below 0.9.

Read-out: CD90, THY1 (gene 7070)
Test: BSK_BF4T_CD90: BioMAP Diversity Plus: BF4T Assay for CD90 Biomarker Activity (AID 2284262)
Settings: primary human bronchial epithelial cells with fibroblasts
Outline: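 Co-culture of human bronchial epithelial cells and dermal fibroblasts, 24 h compound exposure. Cell-surface CD90 measured by ELISA relative to DMSO; parallel SRB total-protein staining for cytotoxicity.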

| Compound | AC50 | outcome |
| --- | --- | --- |
| O=C(O)C(F)(F)C(F)(F)C(F)(F)C(F)(F)C(F)(F)C(F)(F)C(F)(F)C(F)(F)C(F)(F)C(F)(F)F | 4.83 µM (active) | inactive |
| O=C(O)C(F)(F)C(F)(F)C(F)(F)C(F)(F)C(F)(F)C(F)(F)F | – | inactive |
| O=C(O)CCC(F)(C(F)(F)F)C(F)(F)F | – | inactive |

Read-out: Interleukin-8 (IL8), CXCL8 (gene 3576)
Test: BSK_BF4T_IL8: BioMAP Diversity Plus: BF4T Assay for Interleukin-8 (IL8) Biomarker Activity (AID 2284263)
Settings: primary human bronchial epithelial cells with fibroblasts
Outline: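 Human bronchial epithelial cells with dermal fibroblasts co-culture; IL-8 measured by ELISA 24 hours after dosing, fitted vs DMSO. Cytotoxicity tracked in parallel cultures by SRB total-protein staining.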

| Compound | AC50 | outcome |
| --- | --- | --- |
| O=C(O)C(F)(F)C(F)(F)C(F)(F)C(F)(F)C(F)(F)C(F)(F)C(F)(F)C(F)(F)C(F)(F)C(F)(F)F | 5.82 µM (active) and 5.74 µM (active) | – |
| O=C(O)C(F)(F)C(F)(F)C(F)(F)C(F)(F)C(F)(F)C(F)(F)F | – | inactive |
| O=C(O)CCC(F)(C(F)(F)F)C(F)(F)F | – | inactive |

Read-out: Interleukin-1 alpha (IL1a), IL1A (gene 3552)
Test: BSK_BF4T_IL1a: BioMAP Diversity Plus: BF4T Assay for Interleukin-1 alpha (IL1a) Biomarker Activity (AID 2284264)
Settings: primary human bronchial epithelial cells with fibroblasts
Outline: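 Human bronchial epithelial cells co-cultured with dermal fibroblasts, dosed and read at 24 h. Secreted/surface IL-1α quantified by ELISA; gain-of-signal fitted relative to DMSO baseline. Parallel SRB total-protein staining tracked cytotoxicity.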

| Compound | AC50 | outcome |
| --- | --- | --- |
| O=C(O)C(F)(F)C(F)(F)C(F)(F)C(F)(F)C(F)(F)C(F)(F)C(F)(F)C(F)(F)C(F)(F)C(F)(F)F | 5.56 µM (active) and 6.17 µM (active) | – |
| O=C(O)C(F)(F)C(F)(F)C(F)(F)C(F)(F)C(F)(F)C(F)(F)F | – | inactive |
| O=C(O)CCC(F)(C(F)(F)F)C(F)(F)F | – | inactive |

Read-out: Decorin, DCN (gene 1634)
Test: BSK_MyoF_Decorin: BioMAP Diversity Plus: MyoF Assay for Decorin Biomarker Activity (AID 2284265)
Settings: primary human lung fibroblasts
Outline: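 Decorin protein was quantified by ELISA 24 h after chemical addition to primary human lung fibroblasts and analysed as increase over DMSO. Cytotoxicity was tracked in parallel cultures by SRB total-protein staining read at 560 nm.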

| Compound | outcome | AC50 |
| --- | --- | --- |
| CC(C)c1ccc(CO)cc1 | inactive | – |
| COC[C@H](C)N(C(=O)CCl)c1c(C)csc1C | inactive | – |
| O=C(O)C(F)(F)C(F)(F)C(F)(F)C(F)(F)C(F)(F)C(F)(F)C(F)(F)C(F)(F)C(F)(F)C(F)(F)F | – | 5.02 µM (active) and 5.16 µM (active) |
| CCCCC(CC)CO[N+](=O)[O-] (stereo not given) | inactive | – |
| CCOC(=O)/C=C(C)/C=C/C[C@@H](C)CCCC(C)C | – | 20 µM (active) |
| CC(C)CCCCCCOC(=O)c1ccccc1C(=O)OCCCCCCC(C)C | inactive | – |
| Nc1ncc([N+](=O)[O-])s1 | inactive | – |
| O=Cc1cccc(Oc2ccccc2)c1 | inactive | – |
| CCSC(C)CC1CC(=O)C(C(CC)=NOC/C=C/Cl)=C(O)C1 (stereo not given) | inactive | – |
| COP(=S)(OC)Oc1ccc(Sc2ccc(OP(=S)(OC)OC)cc2)cc1 | inactive | – |
| BrCCBr | inactive | – |
| Nc1ccc(-c2ccc(N)c(Cl)c2)cc1Cl | inactive | – |
| CC1(C)Cc2cccc(O)c2O1 | inactive | – |
| CC(=O)C(Cl)C(=O)N(C)C (stereo not given) | inactive | – |
| CCOP(=S)(OCC)SCCS(=O)(=O)CC | inactive | – |
| Nc1cccc2ccccc12 | inactive | – |
| CCNc1nc(NC(C)(C)C)nc(SC)n1 | inactive | – |
| O=C(OC1CCCCC1)c1ccccc1C(=O)OC1CCCCC1 | inactive | – |

| Compound | outcome | AC50 |
| --- | --- | --- |
| NC(=S)Nc1ccccc1 | inactive | – |
| C(=NC1CCCCC1)=NC1CCCCC1 | inactive | – |
| Oc1ccc(-c2ccccc2)cc1 | inactive | – |
| OCc1ccco1 | inactive | – |
| O=S(=O)(c1ccc(Cl)cc1)c1ccc(Cl)cc1 | inactive | – |
| COc1cc(OC)nc(NC(=O)NS(=O)(=O)c2ncccc2C(=O)N(C)C)n1 | inactive | – |
| COP(=S)(OC)Oc1ccc(S(=O)(=O)N(C)C)cc1 | inactive | – |
| CCCCCCCCC(=O)NCc1ccc(O)c(OC)c1 | inactive | – |
| O=C(O)C(F)(F)C(F)(F)C(F)(F)C(F)(F)C(F)(F)C(F)(F)F | inactive | – |
| O=C(O)CCC(F)(C(F)(F)F)C(F)(F)F | inactive | – |
| COP(=S)(OC)Oc1cc(Cl)c(Cl)cc1Cl | inactive | – |
| ClC(Cl)=C(Cl)C(Cl)=C(Cl)Cl | inactive | – |
| ClC1=C(Cl)[C@]2(Cl)[C@H]3[C@H]([C@H]4C=C[C@H]3C4)[C@@]1(Cl)C2(Cl)Cl | inactive | – |
| Oc1c(I)cc(I)cc1I | inactive | – |
| COP(=S)(OC)Oc1c(Cl)cc(C)cc1Cl | inactive | – |
| O=[N+]([O-])c1ccc2c3c(cccc13)CC2 | inactive | – |
| CCOP(=S)(OCC)Oc1ccc(S(C)=O)cc1 (stereo not given) | inactive | – |
| COC(=O)c1sccc1S(=O)(=O)NC(=O)Nc1nc(C)nc(OC)n1 | inactive | – |

Read-out: KRT18 (gene 3875)
Test: BSK_BF4T_Keratin818: BioMAP Diversity Plus: BF4T Assay for Keratin 818 Biomarker Activity (AID 2284266)
Settings: primary human bronchial epithelial cells with fibroblasts
Outline: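 Co-culture of human bronchial epithelial cells and dermal fibroblasts, chemical exposure 24 h. Keratin 8/18 measured by ELISA; positive-direction fit vs DMSO. SRB total protein run in parallel cultures for cytotoxicity.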

| Compound | AC50 | outcome |
| --- | --- | --- |
| O=C(O)C(F)(F)C(F)(F)C(F)(F)C(F)(F)C(F)(F)C(F)(F)C(F)(F)C(F)(F)C(F)(F)C(F)(F)F | 5.05 µM (active) and 5.17 µM (active) | – |
| O=C(O)C(F)(F)C(F)(F)C(F)(F)C(F)(F)C(F)(F)C(F)(F)F | – | inactive |
| O=C(O)CCC(F)(C(F)(F)F)C(F)(F)F | – | inactive |

Read-out: not listed separately
Test: BSK_MyoF_SRB: Viability Assessment in the BioMAP Diversity Plus: MyoF Assay (AID 2284267);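 also: total protein by SRB absorbance in parallel cultures as cytotoxicity measure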
Settings: primary human lung fibroblasts
Outline: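 Read-out is SRB absorbance at 560 nm, reflecting total protein in parallel lung fibroblast cultures harvested 24 h after compound addition. Cells were TCA-fixed (10%) and stained with 0.1% SRB; activity is referenced to DMSO.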

| Compound | outcome | AC50 |
| --- | --- | --- |
| CC(C)c1ccc(CO)cc1 | inactive | – |
| COC[C@H](C)N(C(=O)CCl)c1c(C)csc1C | inactive | – |
| O=C(O)C(F)(F)C(F)(F)C(F)(F)C(F)(F)C(F)(F)C(F)(F)C(F)(F)C(F)(F)C(F)(F)C(F)(F)F | – | 5.01 µM (active) and 5.05 µM (active) |
| CCCCC(CC)CO[N+](=O)[O-] (stereo not given) | inactive | – |
| CCOC(=O)/C=C(C)/C=C/C[C@@H](C)CCCC(C)C | – | 30.1 µM (active) |
| CC(C)CCCCCCOC(=O)c1ccccc1C(=O)OCCCCCCC(C)C | inactive | – |
| Nc1ncc([N+](=O)[O-])s1 | inactive | – |
| O=Cc1cccc(Oc2ccccc2)c1 | inactive | – |
| CCSC(C)CC1CC(=O)C(C(CC)=NOC/C=C/Cl)=C(O)C1 (stereo not given) | inactive | – |
| COP(=S)(OC)Oc1ccc(Sc2ccc(OP(=S)(OC)OC)cc2)cc1 | inactive | – |
| BrCCBr | inactive | – |
| Nc1ccc(-c2ccc(N)c(Cl)c2)cc1Cl | – | 24.9 µM (active) |
| CC1(C)Cc2cccc(O)c2O1 | inactive | – |
| CC(=O)C(Cl)C(=O)N(C)C (stereo not given) | inactive | – |
| CCOP(=S)(OCC)SCCS(=O)(=O)CC | inactive | – |
| Nc1cccc2ccccc12 | inactive | – |
| CCNc1nc(NC(C)(C)C)nc(SC)n1 | inactive | – |
| O=C(OC1CCCCC1)c1ccccc1C(=O)OC1CCCCC1 | – | 13.3 µM (active) |

| Compound | outcome | AC50 |
| --- | --- | --- |
| NC(=S)Nc1ccccc1 | inactive | – |
| C(=NC1CCCCC1)=NC1CCCCC1 | – | 7.2 µM (active) |
| Oc1ccc(-c2ccccc2)cc1 | inactive | – |
| OCc1ccco1 | inactive | – |
| O=S(=O)(c1ccc(Cl)cc1)c1ccc(Cl)cc1 | inactive | – |
| COc1cc(OC)nc(NC(=O)NS(=O)(=O)c2ncccc2C(=O)N(C)C)n1 | inactive | – |
| COP(=S)(OC)Oc1ccc(S(=O)(=O)N(C)C)cc1 | inactive | – |
| CCCCCCCCC(=O)NCc1ccc(O)c(OC)c1 | inactive | – |
| O=C(O)C(F)(F)C(F)(F)C(F)(F)C(F)(F)C(F)(F)C(F)(F)F | inactive | – |
| O=C(O)CCC(F)(C(F)(F)F)C(F)(F)F | inactive | – |
| COP(=S)(OC)Oc1cc(Cl)c(Cl)cc1Cl | inactive | – |
| ClC(Cl)=C(Cl)C(Cl)=C(Cl)Cl | inactive | – |
| ClC1=C(Cl)[C@]2(Cl)[C@H]3[C@H]([C@H]4C=C[C@H]3C4)[C@@]1(Cl)C2(Cl)Cl | inactive | – |
| Oc1c(I)cc(I)cc1I | – | 18.2 µM (active) |
| COP(=S)(OC)Oc1c(Cl)cc(C)cc1Cl | inactive | – |
| O=[N+]([O-])c1ccc2c3c(cccc13)CC2 | inactive | – |
| CCOP(=S)(OCC)Oc1ccc(S(C)=O)cc1 (stereo not given) | inactive | – |
| COC(=O)c1sccc1S(=O)(=O)NC(=O)Nc1nc(C)nc(OC)n1 | inactive | – |
